Assay results reported in PubChem BioAssay (NCATS).
Records with an inconclusive call do not appear. Calls of active or inactive are those of the source. Unless noted, calls come from the whole dose curve.

Assays:
[1] = Cell Viability - BJ (AID 421); settings: BJ fibroblast viability, qHTS;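 note: potency is the fitted concentration of half-maximal effect; cells exposed to compound for 40 hours at 37 °C before readout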
Outline: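 Quantitative HTS: ATP depletion in BJ cells after 40 hr compound exposure in complete culture medium, detected with CellTiter-Glo; AC50 from standard Hill fits.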

[2] = Cell Viability - Jurkat (AID 426;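 active = dose-dependent loss of cell ATP signal giving a full or clear fitted curve, ranked by lower potency value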; note: potency is the fitted concentration of half-maximal effect); settings: qHTS
Outline: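 Seed 5000 Jurkat E6-1 cells/well; add compound; incubate 40 hr at 37 °C; add CellTiter-Glo; wait 20 min at room temperature; read luminescence. Fit concentration-response with Hill equation for AC50.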

[3] = Cell Viability - Hek293 (AID 427;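 active = compounds whose dose-response curve shows a full or clear partial loss of cell viability, called from curve shape rather than a numeric limit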;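 note: potency is the fitted concentration of half-maximal effect; cells exposed to compound for 40 hours at 37 °C before reading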); settings: qHTS
Outline: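 AC50 values derive from Hill-modelled concentration-response of ATP-based luminescence, normalized between DMSO-only and 100 uM tamoxifen controls. Cells were exposed in complete culture medium for 40 hr at 37 °C before detection.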

[4] = Cell Viability - MRC5 (AID 434); settings: MRC5 lung fibroblast viability, qHTS;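 note: potency is the fitted concentration of half-maximal effect; potency reflects cytotoxicity seen as loss of intracellular ATP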
Outline: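 MRC5 normal human lung fibroblasts, 1500 cells/well, exposed to compound for 40 hr at 37 C. Cellular ATP was read by CellTiter-Glo luminescence; data normalized to DMSO and 100 uM tamoxifen, with AC50 from Hill fits.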

[5] = Cell Viability - SK-N-SH (AID 435); settings: SK-N-SH neuroblastoma cell viability qHTS;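 note: potency is the fitted concentration of half-maximal effect; compound exposure lasted 40 h at 37 °C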
Outline: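 Human neuroblastoma line, 40 h exposure at 37 °C, ATP quantified via luciferase luminescence; DMSO and 100 uM tamoxifen define 0 and 100% inhibition for AC50 fitting.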

[6] = Cell Viability - N2a (AID 540; active = well fitted curve in the direction sought with a large enough effect; an effect the other way counts as inactive or inconclusive;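 note: plate controls were DMSO alone for no effect and tamoxifen control for full effect; nearly all actives have a fitted effect of over 45% in size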); settings: N2a mouse neuroblastoma cell viability; activity change, negative = cytotoxicity: at 92.2 µM (top of the series)
Outline: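 First, 1500 N2a cells per well incubate 5 hr at 37 °C; next, compounds are added and incubated 40 hr at 37 °C; finally CellTiter-Glo is added and luminescence read after 20 min, with AC50 derived by Hill modeling.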

[7] = Cell Viability - NIH 3T3 (AID 541; active = well fitted curve in the direction sought with a large enough effect; an effect the other way counts as inactive or inconclusive;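 note: plate controls were DMSO alone for no effect and tamoxifen positive control for full effect; nearly all actives have a fitted effect of over 25% in size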); settings: NIH 3T3 cell viability, qHTS; activity change, negative = cytotoxicity: at 92.2 µM (top of the series)
Outline: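 AC50 values reflect concentration-dependent loss of intracellular ATP in NIH 3T3 cells after 40 hr treatment in complete culture medium, quantified by luciferase-based luminescence.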

[8] = Cell Viability - HUV-EC-C (AID 542; active = well fitted curve in the direction sought with a large enough effect; an effect the other way counts as inactive or inconclusive; note: % is set by controls: 0 for no effect and ±100 for the full control effect; nearly all actives have a fitted effect of over 35% in size); settings: HUV-EC-C endothelial cell viability, qHTS; series mostly up to 92.2 µM
Outline: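 Decrease in cellular ATP, quantified by luciferase luminescence, reflects toxicity in normal human vascular endothelial HUV-EC-C cells given compound for 40 hr in complete culture medium. Values are AC50s from concentration-response curves.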

[9] = molecular target: Mitogen-activated protein kinase 10 (Mus musculus) (UniProt Q61831); experiment: JNK3 AlphaScreen Assay (AID 530; active = well fitted curve in either direction with a large enough effect, not every such curve was filed as active;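 note: kinase came from lysate of stimulated human HepG2 cells; signal reports phosphorylation of biotinylated GST-cJun 1-79 at Ser73 with 10 µM ATP; % is set by controls: 0 for no effect and ±100 for the full control effect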); settings: JNK3 lysate, c-Jun phosphorylation; series mostly up to 57.1 µM
Outline: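 qHTS format: compounds tested as titrations against IL-1beta/TNF-alpha-activated HepG2 lysate JNK3 with biotin-GST-cJun substrate and 10 uM ATP at room temperature. Loss of anti-phospho-cJun AlphaScreen signal indicates inhibition.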

CC=C(Cl)Cl
inactive: Potency [1] > 92 µM | Potency [2] > 92 µM | Potency [3] > 92 µM | Potency [4] > 92 µM | Potency [5] > 92 µM | activity change, negative = cytotoxicity [6] -2.96% | Potency [7] | Potency [8]

Cc1cccc2ccccc12
inactive: Potency [1] > 92 µM | Potency [2] > 92 µM | Potency [3] > 92 µM | Potency [5] > 92 µM | outcome [9] | activity change, negative = cytotoxicity [6] -4.08% | Potency [7]

CC(=O)OC(C)=O
inactive: Potency [1] > 92 µM | Potency [2] > 92 µM | Potency [3] > 92 µM | Potency [5] > 92 µM | outcome [9] | activity change, negative = cytotoxicity [6] 1.01% | Potency [8]

Cc1ccc(C)c([N+](=O)[O-])c1
inactive: Potency [1] > 92 µM | Potency [2] > 92 µM | Potency [3] > 92 µM | Potency [4] > 92 µM | Potency [5] > 92 µM | outcome [9] | activity change, negative = cytotoxicity [6] 2.29% | Potency [7] | Potency [8]

C[C@@H]1CC2(OC3C[C@@]4(C)C5=CC[C@H]6C(C)(C)C(O[C@@H]7OC[C@@H](O)[C@H](O)[C@H]7O)CC[C@@]67C[C@@]57CC[C@]4(C)C31)OC(O)C1(C)OC21 (stereo partly specified)
inactive: Potency [1] > 92 µM | Potency [2] > 92 µM | Potency [3] > 92 µM | Potency [5] > 92 µM | outcome [9] | activity change, negative = cytotoxicity [6] -8.85% | Potency [7]

CCCCC/C=C/C=C/C=O
active: Potency [2] 29.6 µM | activity change, negative = cytotoxicity [6] -106% | activity change, negative = cytotoxicity [7] -100%
inactive: Potency [1] > 92 µM | Potency [3] > 92 µM | Potency [4] > 92 µM | Potency [5] > 92 µM | outcome [9] | Potency [8]

CC(C)CO
inactive: Potency [1] > 92 µM | Potency [2] > 92 µM | Potency [3] > 92 µM | Potency [5] > 92 µM | outcome [9] | activity change, negative = cytotoxicity [6] 3.29% | Potency [7] | Potency [8]

Oc1c(Cl)ccc(Cl)c1Cl
inactive: Potency [1] > 92 µM | Potency [2] > 92 µM | Potency [3] > 92 µM | Potency [4] > 92 µM | Potency [5] > 92 µM | activity change, negative = cytotoxicity [6] -9.1% | Potency [7] | Potency [8]

CCOCCOCC
inactive: Potency [1] > 92 µM | Potency [2] > 92 µM | Potency [3] > 92 µM | Potency [4] > 92 µM | Potency [5] > 92 µM | outcome [9] | activity change, negative = cytotoxicity [6] -1.44% | Potency [7]

CCC(C)(C)C(=O)O
inactive: Potency [1] > 92 µM | Potency [2] > 92 µM | Potency [3] > 92 µM | Potency [4] > 92 µM | outcome [9] | activity change, negative = cytotoxicity [6] 6.55% | Potency [7] | Potency [8]

C/C=C1\CC2C=CC1C2 (stereo unspecified)
inactive: Potency [1] > 92 µM | Potency [2] > 92 µM | Potency [3] > 92 µM | Potency [4] > 92 µM | Potency [5] > 92 µM | outcome [9] | activity change, negative = cytotoxicity [6] 4.82% | Potency [7] | Potency [8]

ON=C1CCCCC1
inactive: Potency [1] > 92 µM | Potency [2] > 92 µM | Potency [3] > 92 µM | Potency [4] > 92 µM | Potency [5] > 92 µM | activity change, negative = cytotoxicity [6] 0.317% | Potency [7] | Potency [8]

Cc1ccc(C)cc1
inactive: Potency [1] > 92 µM | Potency [2] > 92 µM | Potency [3] > 92 µM | Potency [4] > 92 µM | Potency [5] > 92 µM | outcome [9] | activity change, negative = cytotoxicity [6] -13.5% | Potency [7] | Potency [8]

O=P(O)(OCc1ccccc1)OCc1ccccc1
inactive: Potency [1] > 92 µM | Potency [2] > 92 µM | Potency [3] > 92 µM | Potency [4] > 92 µM | Potency [5] > 92 µM | outcome [9] | activity change, negative = cytotoxicity [6] 4.67% | Potency [7] | Potency [8]

CCC(O)C(C)(C)C (stereo unspecified)
inactive: Potency [1] > 92 µM | Potency [2] > 92 µM | Potency [3] > 92 µM | Potency [4] > 92 µM | Potency [5] > 92 µM | outcome [9] | activity change, negative = cytotoxicity [6] 5.57% | Potency [7] | Potency [8]

CNc1ccccc1
inactive: Potency [1] > 92 µM | Potency [2] > 92 µM | Potency [3] > 92 µM | Potency [4] > 92 µM | Potency [5] > 92 µM | outcome [9] | activity change, negative = cytotoxicity [6] -12.9% | Potency [7] | Potency [8]

O=C(O)c1cccc(Cl)c1Cl
inactive: Potency [1] > 92 µM | Potency [2] > 92 µM | Potency [3] > 92 µM | Potency [4] > 92 µM | Potency [5] > 92 µM | outcome [9] | activity change, negative = cytotoxicity [6] -7.38% | Potency [7] | Potency [8]

C=CCOC(=O)CCCCCCCC
inactive: Potency [1] > 92 µM | Potency [2] > 92 µM | Potency [3] > 92 µM | Potency [4] > 92 µM | Potency [5] > 92 µM | outcome [9] | activity change, negative = cytotoxicity [6] 9.38% | Potency [7] | Potency [8]

[O-]/[N+](=N\O)c1ccccc1
inactive: Potency [1] > 92 µM | Potency [2] > 92 µM | Potency [3] > 92 µM | Potency [5] > 92 µM | outcome [9] | activity change, negative = cytotoxicity [6] 0.0649% | Potency [7] | Potency [8]

COC(=O)CS
inactive: Potency [1] > 92 µM | Potency [2] > 92 µM | Potency [3] > 92 µM | Potency [4] > 92 µM | Potency [5] > 92 µM | outcome [9] | activity change, negative = cytotoxicity [6] -8.95% | Potency [7] | Potency [8]

BrC/C=C/CBr
inactive: Potency [1] > 92 µM | Potency [2] > 92 µM | Potency [3] > 92 µM | Potency [4] > 92 µM | Potency [5] > 92 µM | outcome [9] | activity change, negative = cytotoxicity [6] 6.2% | Potency [7] | Potency [8]

Clc1ccccn1
inactive: Potency [1] > 92 µM | Potency [2] > 92 µM | Potency [3] > 92 µM | Potency [4] > 92 µM | Potency [5] > 92 µM | outcome [9] | activity change, negative = cytotoxicity [6] -19.1% | Potency [7] | Potency [8]

O=Cc1ccc(C(=O)O)cc1
inactive: Potency [1] > 92 µM | Potency [2] > 92 µM | Potency [3] > 92 µM | Potency [5] > 92 µM | outcome [9] | activity change, negative = cytotoxicity [6] -12.7% | Potency [7] | Potency [8]

C=CC(=O)OCCCC
inactive: Potency [1] > 92 µM | Potency [2] > 92 µM | Potency [3] > 92 µM | Potency [4] > 92 µM | Potency [5] > 92 µM | outcome [9] | activity change, negative = cytotoxicity [6] 10.3% | Potency [7] | Potency [8]

Cc1ccc2nc(-c3ccc(N)cc3)sc2c1S(=O)(=O)O
inactive: Potency [1] > 92 µM | Potency [2] > 92 µM | Potency [3] > 92 µM | Potency [5] > 92 µM | outcome [9] | activity change, negative = cytotoxicity [6] 3.3%

FC(F)(F)c1cccc(Cl)c1
inactive: Potency [1] > 92 µM | Potency [2] > 92 µM | Potency [3] > 92 µM | Potency [4] > 92 µM | Potency [5] > 92 µM | outcome [9] | activity change, negative = cytotoxicity [6] -8.83% | Potency [8]

CC=O
inactive: Potency [1] > 92 µM | Potency [2] > 92 µM | Potency [3] > 92 µM | Potency [4] > 92 µM | Potency [5] > 92 µM | outcome [9] | activity change, negative = cytotoxicity [6] 1.14% | Potency [7] | Potency [8]

FB(F)F
inactive: Potency [1] > 92 µM | Potency [2] > 92 µM | Potency [3] > 92 µM | Potency [4] > 92 µM | Potency [5] > 92 µM | outcome [9] | activity change, negative = cytotoxicity [6] 5.96%

CCCCC(CC)C(=O)O (stereo unspecified)
inactive: Potency [1] > 92 µM | Potency [2] > 92 µM | Potency [3] > 92 µM | Potency [4] > 92 µM | Potency [5] > 92 µM | outcome [9] | activity change, negative = cytotoxicity [6] 4.15% | Potency [7] | Potency [8]

Cc1ccccc1C=O
inactive: Potency [1] > 92 µM | Potency [2] > 92 µM | Potency [3] > 92 µM | Potency [4] > 92 µM | Potency [5] > 92 µM | activity change, negative = cytotoxicity [6] 2.15% | Potency [7] | Potency [8]

Clc1cc(Cl)cc(Cl)c1
inactive: Potency [1] > 92 µM | Potency [2] > 92 µM | Potency [3] > 92 µM | Potency [4] > 92 µM | Potency [5] > 92 µM | outcome [9] | activity change, negative = cytotoxicity [6] 4.86% | Potency [7] | Potency [8]

NC(N)=S
inactive: Potency [1] > 92 µM | Potency [2] > 92 µM | Potency [3] > 92 µM | Potency [4] > 92 µM | Potency [5] > 92 µM | outcome [9] | activity change, negative = cytotoxicity [6] 7.78% | Potency [7] | Potency [8]

Nc1cc(Cl)c([N+](=O)[O-])cc1O
inactive: Potency [1] > 92 µM | Potency [2] > 92 µM | Potency [3] > 92 µM | Potency [4] > 92 µM | Potency [5] > 92 µM | outcome [9] | Potency [8]
active: activity change, negative = cytotoxicity [6] -99.1%

O=Cc1ccc(Cl)cc1
inactive: Potency [1] > 92 µM | Potency [2] > 92 µM | Potency [3] > 92 µM | Potency [4] > 92 µM | Potency [5] > 92 µM | outcome [9] | activity change, negative = cytotoxicity [6] -2.43% | Potency [7] | Potency [8]

Cc1ccc(CO)cc1
inactive: Potency [1] > 92 µM | Potency [2] > 92 µM | Potency [3] > 92 µM | Potency [4] > 92 µM | Potency [5] > 92 µM | outcome [9] | activity change, negative = cytotoxicity [6] -2.9% | Potency [7] | Potency [8]

Cc1ccc(Br)cc1
inactive: Potency [1] > 92 µM | Potency [2] > 92 µM | Potency [3] > 92 µM | Potency [4] > 92 µM | Potency [5] > 92 µM | outcome [9] | activity change, negative = cytotoxicity [6] 6.22% | Potency [8]
